Bioassay records from PubChem BioAssay.
HT1080-NT tox: kills 2HG-producing HT-1080-NT fibrosarcoma cells. HT-1080-NT fibrosarcoma viability, CellTiter-Glo ATP luminescence, 48 h. Potency, µM (series often up to 46.1 µM), for the others: at the top dose activity, negative = less viability, hits mostly cytotoxic. 1.6% of 360,000 active. AID 686970;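 further: NT is the 2HG producing partner of a matched IDH1 knockdown line; 0% = DMSO-treated cells and -100% = media-only wells without cells; nearly all actives have a fitted effect of over 55% in size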
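750 cells/well, RPMI + 5% FBS; 2 h settle, compound pin-transfer, 48 h at 37 degrees C. CellTiter-Glo 10 min RT, luminescence. Normalized to DMSO and media-only wells.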
ATXN2 expr inh: ATXN2 expression inhibition; HEK-293 ATXN2-luciferase reporter, luminescence, 24 h; Potency, µM (series often up to 57 µM), inactives show top-dose activity change, negative = inhibition, actives largely listed as inhibitors; 0.72% of 360,000 active; further: on the % scale 0 is the no-effect control and ±100 the full control effect; nearly all actives have a fitted effect of over 55% in size
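qHTS (up to 57 uM final) was run with 24 h compound exposure of reporter cells at 37 °C. Each well was multiplexed: SteadyGlo luminescence measured ATXN2-luciferase expression after a fluorogenic Gly-Phe-AFC viability readout (25 uM final).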
HT1080 IDH1KD tx: toxicity to HT-1080 IDH1 knockdown cells (counter line); HT-1080 IDH1 knockdown viability, ATP luminescence, 48 h; Potency, µM (highest dose often 46.1 µM), without a hit: at the highest dose activity, negative = toxicity, hits mostly cytotoxic; 2% of 360,000 active; AID 686971;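 further: 0% = DMSO wells and -100% = cell-free medium wells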
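Using the IDH1-knockdown HT-1080 line run in the same batch and compound series as the NT line, viability after 48 h at 37 °C was determined by CellTiter-Glo luminescence and expressed as % activity.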
S2 tox: cell viability loss in ATXN counter-screen; S2 cells (HEK-293 line with an ATXN2-luciferase reporter) viability, CellTiter-Fluor protease fluorescence, 24 h; Potency, µM (highest dose often 56.7 µM), usual class: cytotoxic; 0.49% of 400,000 active; further: nearly all actives have a fitted effect of over 40% in size
TGFb SMAD3 inh: blocks TGF-b signaling | AID 588855 | HepG2 CAGA-GFP TGF-b/SMAD3 reporter, GFP fluorescence, 18 h; TGF-beta stimulated, 500 pg/mL final | 1.2% of 410,000 active | Potency, µM (series often up to 46.1 µM), without a hit: at the highest dose activity, negative = inhibition, most hits filed as inhibitors; further: on the % scale 0 is the no-effect control and ±100 the full control effect; nearly all actives have a fitted effect of over 65% in size
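TGF-beta reporter screen: HEPG2 CAGA-GFP, 1% FBS, 500 pg/mL TGF-beta final, 18 h; per-cell GFP summed per well; curves fitted and categorized by class.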
HepG2 tox: kills HepG2 cells in TGF-b inhibitor counter-screen | HepG2 CAGA-GFP viability, ATP luminescence, 18 h | 0.76% of 410,000 active | AID 588856 | Potency, µM (highest dose often 46.1 µM), inactives show at the highest dose activity change, negative = cytotoxicity, hits mostly cytotoxic
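CellTiter-Glo luminescence gave cytotoxicity after 18 hours at 37 degrees C. The cells were HepG2 CAGA-GFP in 1% FBS DMEM, stimulated with 500 pg/mL TGF-beta after compound addition. %Activity was normalised to no-cell wells (complete cell-killing) and DMSO (no toxicity), and curves were fitted and classified.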
An asterisk follows results filed as active; i = inactive; u = inconclusive; x = not tested or not shown; ! = not active in a repeat. In the library only some 3.8% were active in any assay of this set; here they are far more common. The call rests on the fitted dose curve; in most records, active means well fitted curve in the direction sought with a large enough effect; inconclusive means small, poorly fitted or top-dose-only effect, or another doubt; inactive means no such curve, though single readings can be large; an effect the other way counts as inactive or inconclusive. Potency means the concentration at half of the fitted maximal effect.

SMILES	HT1080-NT tox	ATXN2 expr inh	HT1080 IDH1KD tx	S2 tox	TGFb SMAD3 inh	HepG2 tox
CC(C)c1ccc(NC(=O)Nc2nc(C(N)C3CCCCC3)cs2)cc1 (configuration not stated)	u	u	20.6µM*	u	22.4µM*	10µM*
CCOC(=O)C1=C(c2ccccc2)NC(N)=NC1c1ccc(OCc2ccc(C(=O)OC)cc2)cc1 (configuration not stated)	23.1µM*	25.1µM*	20.6µM*	28.2µM*	u	-53.1%
Cc1cc([N+](C)(C)C)cc(C)c1/C=C/c1ccnc2ccccc12	x	x	x	x	-12.5%	-15.4%
CSc1nc2ccccc2cc1/C=C(\C#N)c1cccc(C)c1	u	-28.2%	5.17µM*	i	0.0%	-12.6%
COc1cc(OC)c(OC)cc1CCC(C)NCCC(c1ccccc1)c1ccccc1 (configuration not stated)	u	x	u	15.8µM*	14.1µM*	11.2µM*
CC1=C(C(=O)OCc2ccc3c(c2)OCO3)C(c2ccc(F)cc2)NC(=O)N1 (configuration not stated)	4.47µM*	u	5.01µM*	u	-28.3%	-22.3%
CC1(C)CC(NC(=O)c2sc3cc(Cl)ccc3c2Cl)CC(C)(C)N1	14.6µM*	-23.3%	11.6µM*	x	25.2%	-36.0%
Fc1ccc(Br)cc1C1C=C(c2ccc(Br)cc2)Nc2nnnn21 (configuration not stated)	x	-11.6%	x	x	18.1%	-13.9%
Cc1cccc(C)c1NC(=O)C(c1ccc(C(F)(F)F)cc1)n1c(=O)c(-c2cc3ccccc3[nH]2)nc2ccccc21 (configuration not stated)	u	x	20.6µM*	x	x	x
Cc1cc(C(=O)N/N=C/c2ccc([N+](=O)[O-])s2)c2ccccc2n1	u	u	u	u	10µM*	-92.3%
CCC(=O)NC(c1cccs1)c1cc([N+](=O)[O-])c2cccnc2c1OC (configuration not stated)	x	5.6%	x	i	-6.9%	-9.6%
CN(CCCNC(=O)CSc1cc(=O)n(C)c2cc(Cl)ccc12)Cc1ccccc1	u	-28.1%	20.6µM*	u	u	-42.0%
C=CCN1C(=O)S/C(=C/c2ccsc2)C1=O	3.6%	45.4%	-2.2%	u	21.8%	-25.9%
N=c1c2c(-c3ccccc3)c(-c3ccccc3)n(Cc3ccco3)c2ncn1CCN1CCOCC1	u	u	u	u	u	-53.4%
CCOC(=O)c1ccc2ncc(C(=O)OCC)c(Nc3ccc(N4CCOCC4)cc3)c2c1	u	22.4µM*	u	u	u	-32.4%
CCOc1[nH]n(-c2ccccc2)c(=O)c1C=Nc1ccc(C)cc1	7.9%	3.5%	3.7%	i	8.7%	-3.1%
Oc1ccc(Cl)cc1C1C=C(c2ccc3c(c2)OCO3)NC(c2ccc(Br)cc2)N1 (configuration not stated)	x	x	x	x	-16.5%	-10.7%
Cc1ccccc1C(=O)NC(C)c1nnc2n1CCN(Cc1ccnc3ccccc13)CC2 (configuration not stated)	x	x	x	i	x	x
O=S(=O)(c1ccc2[nH]c3c(c2c1)CCCCC3)N1CCN(c2ccccc2)CC1	x	-29.3%	x	u	u	2.3%
Cc1nc2ccccc2c(N)c1C(=O)/C=C/c1ccccc1	u	u	11.6µM*	u	u	-62.8%
Cc1ccc(OCCn2c(=S)[nH]c3ccccc32)c(C(C)C)c1	-26.8%	-22.0%	u	u	15.8µM*	-115.6%
O=C(c1cccnc1)C1CCCN(Cc2ccc3c(c2)CN(C(=O)c2ccc4[nH]ccc4c2)CCO3)C1 (configuration not stated)	x	x	x	i	x	x
COc1ccc(CCNC(=O)c2c(O)nc3c(C)cccn3c2=O)cc1	x	-11.2%	x	i	-3.0%	-22.5%
O=C(/C=C/c1ccccc1)Nc1nc(-c2cccs2)ns1	x	x	x	x	0.0%	-26.9%
C=C1C(=O)[C@]23C[C@H]1CC[C@H]2[C@]1(C)[C@@H](OC(C)=O)CC[C@@](C)(C(=O)OC)[C@H]1C[C@@H]3OC(C)=O	3.66µM*	u	2.59µM*	31.6µM*	u	5.62µM*
Cc1ccc(Cl)cc1N1CCN(C(=O)CN(C2CCCCC2)S(C)(=O)=O)CC1	-7.4%	-24.0%	20.6µM*	i	0.0%	-12.8%
Cc1ccc(-c2csc(NC(=O)c3cc([N+](=O)[O-])ccc3N3CCOCC3)n2)cc1	-9.1%	x	4.4%	i	2.0%	5.4%
